These results are taken from PubChem BioAssay.

Test [1] is described as follows: E. coli DRC41 culture turbidity changes, primary screen, E. coli filamentation inducer project, strain DRC41, OD650, 48 h (AID 1152).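 Note: E. coli MC1000 strain DRC41 lacking acrAB efflux pump and sulA.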 As to conditions: E. coli DRC41 (acrAB sulA), higher = more signal, called active from +8 up or from −8 down.
A short description of test [2]: small-molecule binders of probe aLefty1, primary screen, biochemical, small-molecule microarray, 635/667 nm fluorescence (AID 1153).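 Note: score merges spot fluorescence with signal-to-noise ratio from the scanned slide images.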 The settings on record: higher = more signal.
Test [3] in a line: PSAC antagonists in infected red cells, primary screen, cell-based, P. falciparum Indochina, OD700, 1 h (AID 1154). As to conditions: P. falciparum Indochina infected RBC osmotic lysis, higher = more signal, called active from +8 up or from −8 down.
Test [4] is described as follows: PSAC antagonists in infected red cells, primary screen, cell-based, P. falciparum Indochina, OD700, 2 h (AID 1155).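 Note: lysis reports solute entry through the parasite surface anion channel PSAC; channel blockers reduce lysis of infected cells.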 As to conditions: P. falciparum Indochina infected erythrocytes, osmotic lysis OD700; higher = more signal, called active from +8 up or from −8 down.
A short description of test [5]: osmotic lysis modulators in infected erythrocytes, primary screen, PSAC antagonist project, cell-based, P. falciparum Indochina, OD700, 3 h (AID 1156). The settings on record: higher = more signal, called active from +8 up or from −8 down.
Test [6] can be described thus: PSAC antagonists in infected red cells, primary screen, cell-based, P. falciparum Indochina, OD700, 18 h (AID 1157). As to conditions: P. falciparum Indochina infected erythrocytes, osmotic lysis OD700, 18 h; higher = more signal, called active from +8 up or from −8 down.
Test [7] is described as follows: modulators of S6 phosphorylation in cells, primary screen, cell-based, A549, cytoblot, luminescence, serum-stimulated (AID 1158).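 Note: serum-stimulated A549 lung adenocarcinoma cells; signal is phosphorylated S6 detected by cytoblot immunostaining with HRP secondary.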 As to conditions: A549 phospho-S6 cytoblot, 5 h, higher = more signal.
Test [8] has as its target NADPH oxidase 2 (Homo sapiens) (UniProt P04839). The test is described as follows: NOX2-dependent H2O2 signal modulators, primary screen, NOX inhibitor project, cell-based, HEK293-NOX2, PMA-stimulated, Amplex Red fluorescence (AID 1159). Note: test concentration not given here. As to conditions: 45 min, higher = more signal, called active from +8 up or from −8 down.
In test [9] the target is NADPH oxidase 4 (Homo sapiens) (UniProt Q9NPH5). The test is described as follows: NOX4-dependent H2O2 signal modulators, primary screen, NOX inhibitor project, cell-based, HEK293-NOX4, tetracycline-induced, Amplex Red fluorescence (AID 1160). As to conditions: 45 min, higher = more signal, called active from +8 up or from −8 down.
Test [10] deals with NADPH oxidase 5 (Homo sapiens) (UniProt Q96PH1). As to the kind of experiment: NOX5-dependent H2O2 signal modulators, primary screen, NOX inhibitor project, cell-based, HEK293-NOX5, Amplex Red fluorescence (AID 1161). As to conditions: HEK293-NOX5, ionomycin, 45 min, higher = more signal.
Test [11] in a line: A549 cell viability effects, profiling panel, calcein-AM fluorescence, 48 h, basal (AID 1162). Note: test concentration not given here. As to conditions: higher = more signal.
The nature of test [12]: adipocyte viability effects, profiling panel, cell-based, 3T3-L1 adipocytes, calcein-AM fluorescence, 48 h, basal (AID 1163). Note: test concentration not given here. As to conditions: 3T3-L1 adipocytes viability, higher = more signal.
Test [13] is described as follows: HepG2 cell viability effects, profiling panel, calcein-AM fluorescence, 48 h, basal (AID 1164). Note: test concentration not given here. As to conditions: higher = more signal.
A short description of test [14]: MM1S cell viability effects, profiling panel, calcein-AM fluorescence, 48 h, basal (AID 1165).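 Note: viability of MM1S multiple myeloma cells under basal unstimulated conditions; test concentration not given here.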 The settings on record: higher = more signal.
Test [15] in a line: basal RPMI8226 viability, no added stimulus, profiling panel, cell-based, calcein-AM fluorescence, 48 h, PK04 Diversity Set (AID 1166).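 Note: cells grown under basal conditions without added stimulus; test concentration not given here.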 The settings on record: RPMI8226 myeloma viability, higher = more signal.
Test [16] in a line: basal HepG2 mitochondrial membrane potential changes, profiling panel, cell-based, JC-1 fluorescence, 24 h, 100 nL compound (AID 1167). Note: test concentration not given here. As to conditions: higher = more signal.
Test [17] is described as follows: basal 3T3-L1 adipocyte mitochondrial potential changes, profiling panel, cell-based, JC-1 fluorescence, 3T3-L1 adipocytes, 24 h, 100 nL compound (AID 1168). Note: test concentration not given here. The settings on record: JC-1 mitochondrial fluorescence, higher = more signal, called active from +8 up or from −8 down.
Test [18] can be described thus: basal RPMI8226 mitochondrial membrane potential changes, profiling panel, cell-based, JC-1 fluorescence, 24 h, 100 nL compound (AID 1169). Note: test concentration not given here. The settings on record: RPMI8226 myeloma, JC-1 mitochondrial potential fluorescence, higher = more signal.
The nature of test [19]: basal MM1S mitochondrial membrane potential changes, profiling panel, cell-based, JC-1 fluorescence, 24 h, 100 nL compound (AID 1170). Note: test concentration not given here. The settings on record: higher = more signal.
A short description of test [20]: A549 lung cancer cell viability effects, profiling panel, resazurin fluorescence, 24 h, PK04 Diversity Set (AID 1171). Note: test concentration not given here. The settings on record: higher = more signal, called active from +8 up or from −8 down. (The colour change of resazurin is a common sign of viable cells or microbes.)

Activity calls are given as the source filed them.

Chain of NADPH oxidase 2 (Homo sapiens) (P04839 whole entry, looked up): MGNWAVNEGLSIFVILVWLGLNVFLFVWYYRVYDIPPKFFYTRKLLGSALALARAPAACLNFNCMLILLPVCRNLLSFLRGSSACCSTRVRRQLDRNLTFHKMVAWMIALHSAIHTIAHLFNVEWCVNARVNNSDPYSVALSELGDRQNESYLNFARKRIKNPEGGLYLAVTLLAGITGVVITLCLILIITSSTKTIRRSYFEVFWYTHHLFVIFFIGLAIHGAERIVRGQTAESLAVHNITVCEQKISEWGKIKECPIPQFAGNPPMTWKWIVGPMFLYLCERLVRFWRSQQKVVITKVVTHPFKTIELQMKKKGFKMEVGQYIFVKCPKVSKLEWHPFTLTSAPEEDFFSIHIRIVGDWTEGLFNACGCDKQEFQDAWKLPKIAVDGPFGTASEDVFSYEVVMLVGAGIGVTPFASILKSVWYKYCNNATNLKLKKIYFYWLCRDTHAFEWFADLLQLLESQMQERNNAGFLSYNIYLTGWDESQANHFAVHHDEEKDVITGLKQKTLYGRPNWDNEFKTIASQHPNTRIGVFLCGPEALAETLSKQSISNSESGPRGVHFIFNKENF
Chain of NADPH oxidase 5 (Homo sapiens) (Q96PH1 whole entry, looked up): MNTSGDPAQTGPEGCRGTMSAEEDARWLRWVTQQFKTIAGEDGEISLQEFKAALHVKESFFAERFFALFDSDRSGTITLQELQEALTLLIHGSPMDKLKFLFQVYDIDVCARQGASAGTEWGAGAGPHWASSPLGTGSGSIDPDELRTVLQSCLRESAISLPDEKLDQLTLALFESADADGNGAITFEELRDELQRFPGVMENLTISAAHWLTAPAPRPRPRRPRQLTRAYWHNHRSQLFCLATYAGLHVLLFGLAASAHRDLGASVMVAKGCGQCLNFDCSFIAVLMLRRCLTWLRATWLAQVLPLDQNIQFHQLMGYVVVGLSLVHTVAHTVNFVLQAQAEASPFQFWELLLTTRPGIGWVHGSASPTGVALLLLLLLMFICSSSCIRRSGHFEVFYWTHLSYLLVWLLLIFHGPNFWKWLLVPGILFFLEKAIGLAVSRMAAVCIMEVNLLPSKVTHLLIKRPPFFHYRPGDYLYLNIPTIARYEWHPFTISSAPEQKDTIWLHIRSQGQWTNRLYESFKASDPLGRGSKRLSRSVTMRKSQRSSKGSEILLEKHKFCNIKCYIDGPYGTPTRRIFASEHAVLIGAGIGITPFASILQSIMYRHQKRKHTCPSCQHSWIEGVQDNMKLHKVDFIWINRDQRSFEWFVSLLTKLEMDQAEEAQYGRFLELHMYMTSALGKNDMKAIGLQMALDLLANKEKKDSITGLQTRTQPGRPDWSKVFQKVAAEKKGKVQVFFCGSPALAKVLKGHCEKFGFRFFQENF
Chain of NADPH oxidase 4 (Homo sapiens) (Q9NPH5 whole entry, looked up): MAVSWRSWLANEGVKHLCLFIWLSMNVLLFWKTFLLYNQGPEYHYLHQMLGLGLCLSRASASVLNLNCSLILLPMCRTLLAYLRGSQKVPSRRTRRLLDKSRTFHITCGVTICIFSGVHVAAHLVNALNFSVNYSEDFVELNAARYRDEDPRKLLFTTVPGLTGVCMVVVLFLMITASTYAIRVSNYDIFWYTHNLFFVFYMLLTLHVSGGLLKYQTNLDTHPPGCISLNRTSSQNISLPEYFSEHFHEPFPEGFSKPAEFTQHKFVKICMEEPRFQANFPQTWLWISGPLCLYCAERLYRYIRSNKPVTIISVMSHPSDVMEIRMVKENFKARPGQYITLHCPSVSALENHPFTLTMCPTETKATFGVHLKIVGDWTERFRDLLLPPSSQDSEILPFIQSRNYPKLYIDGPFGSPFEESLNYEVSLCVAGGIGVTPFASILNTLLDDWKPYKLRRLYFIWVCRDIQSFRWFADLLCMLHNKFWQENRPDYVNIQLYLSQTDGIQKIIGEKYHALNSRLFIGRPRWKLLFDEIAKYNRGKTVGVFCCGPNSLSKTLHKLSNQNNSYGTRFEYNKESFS

As to `CC1C=C(CCCO)C=C(C(=O)OCCS(C)(=O)=O)C(C(=O)OCCS(C)(=O)=O)=CN1Cc1cccc(OC(F)(F)F)c1` (stereo not given), the z-score was -0.311 (inactive) in test [1]; 1.81 (inactive) in [3]; 0.45 (inactive) in test [4]; 0.714 (inactive) in [5]; 0.283 (inactive) in test [6]; 0.402 in [7]. Further, the z-score in [8] was -1.97 (inactive); in test [9], -0.729 (inactive); in test [10] it was -1.67; in test [11], 0.114; in test [12], 0.606; in test [13], 1.23. Moreover, the z-score is -0.289 in test [14]; -0.226 in test [15]; 1.27 in test [16]; -0.63 (inactive) in test [17]; 0.186 in [18]; -0.0273 in test [19]. Besides, the z-score in [20] was -0.0746 (inactive). In test [2], this molecule returned a composite z-score of 0.304.
Regarding `COC(=O)C(CC#Cc1ccc2c(c1)[C@]1(C(=O)N2)[C@H](c2ccccc2OCCO)N2[C@H](c3ccccc3)[C@H](c3ccccc3)OC(=O)[C@H]2[C@@H]1C(=O)Nc1nc2ccccc2s1)C(=O)OC`, the z-score in [1] is -1.2 (inactive); in test [3], 4.68 (inactive); in test [4], 1.71 (inactive); in test [5], 0.103 (inactive); in test [6], 1.77 (inactive); in test [7], 0.334. Further, the z-score in test [8] is 1.04 (inactive); in test [9] it was 0.517 (inactive); in test [10] it was 0.545; in test [11], 0.689; in test [12] it was 1.15; in [13] it was 0.755. Further, the z-score in [14] was -3.33; in test [15], -1.74; in test [16], -2.74; in test [17], -0.00705 (inactive); in [18], -0.905; in [19], -0.548. Further, the z-score in test [20] was -0.203 (inactive). Also, the composite z-score in test [2] was 0.361.
On to `[N-]=[N+]=NCc1ccccc1[C@H]1OC(c2ccc(OCCCO)cc2)=N[C@@]1(Cc1ccccc1)C(N)=O`, for which the z-score in [1] is 0.0183 (inactive); in [3], 25.2 (active); in test [4], 15.2 (active); in test [5], 1.79 (inactive); in [6] it was 2.75 (inactive); in test [7], 0.534. Moreover, the z-score in [8] was -0.17 (inactive); in [9], 1.21 (inactive); in [10], 1.2; in test [11] it was 0.267; in test [12], 0.514; in test [13], 1.63. The z-score is -0.0987 in test [14]; 0.317 in test [15]; 1.19 in test [16]; 0.593 (inactive) in test [17]; -0.418 in [18]; -1.01 in test [19]. In addition, in test [20], the z-score is 1.16 (inactive). Besides, in test [2], the composite z-score worked out at 0.174.
For the molecule `C=CC[C@]1(C(=O)NCC(O)CO)N=C(c2ccc(OCCCO)cc2)O[C@H]1c1ccccc1N=[N+]=[N-]` (stereo not given in full), the z-score in [1] was 0.33 (inactive); in [3] it was 34.3 (active); in [4], 30.5 (active); in test [5] it was 2 (inactive); in test [6], 7.28 (inactive); in test [7], -0.33. For the same molecule, the z-score in test [8] is -0.357 (inactive); in test [9], 1.74 (inactive); in test [10], 0.781; in test [11], -0.402; in test [12], 0.864; in test [13], -0.735. Further, the z-score was -1.16 in test [14]; 0.736 in [15]; -0.285 in [16]; 0.13 (inactive) in [17]; -0.49 in test [18]; 0.857 in test [19]. The z-score in test [20] was 0.702 (inactive). The molecule also showed a composite z-score in test [2] of 0.658.
